TRb-SRC2 inh: disrupts binding of human TR beta to SRC2; Potency, µM (doses to about 106 µM), inactives show top-dose activity change, negative = inhibition, actives largely listed as inhibitors; actives 0.065% (n = 280,000); TRbeta-SRC2 peptide binding, fluorescence polarization; receptor liganded with 1 µM T3; P10828;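 further: plate controls were bound peptide for no effect and peptide without receptor for full effect; nearly all actives have a fitted effect of over 50% in size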
Target sequence (P10828 whole entry, looked up): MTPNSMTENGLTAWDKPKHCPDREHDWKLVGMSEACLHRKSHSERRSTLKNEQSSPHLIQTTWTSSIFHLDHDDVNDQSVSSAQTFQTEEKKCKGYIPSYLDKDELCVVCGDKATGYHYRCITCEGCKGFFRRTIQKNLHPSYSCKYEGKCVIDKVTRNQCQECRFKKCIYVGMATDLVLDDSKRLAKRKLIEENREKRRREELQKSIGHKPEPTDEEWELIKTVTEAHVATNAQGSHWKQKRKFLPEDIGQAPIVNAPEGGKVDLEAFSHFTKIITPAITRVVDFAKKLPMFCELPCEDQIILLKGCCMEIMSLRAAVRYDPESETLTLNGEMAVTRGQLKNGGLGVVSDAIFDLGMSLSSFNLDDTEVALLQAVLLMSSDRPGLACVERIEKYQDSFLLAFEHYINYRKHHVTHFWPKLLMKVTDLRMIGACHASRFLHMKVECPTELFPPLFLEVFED
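Assay buffer: 20 mM Tris-HCl, 100 mM NaCl, 10% glycerol, 1 mM EDTA, 0.01% NP-40, 1 mM DTT, 1 uM T3, 5% DMSO; TRb LBD 0.6 uM, Texas Red SRC2 20 nM; FP after 5 hr.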
Tau fluor counter: counter-screen for tau fibril formation inhibitors; Potency, µM (doses to about 57.7 µM), for the others: at the highest dose activity change, negative = decrease; actives 0.93% (n = 280,000); tau K18 P301L Alexa594 fluorescence, heparin fibrillization; further: nearly all actives have a fitted effect of over 55% in size
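Human tau K18 P301L (15 uM unlabeled, 0.24 uM Alexa 594-labeled) in 100 mM sodium acetate pH 7 with 20 uM heparin, 6 hr at 37 C. ThT 30 uM added, 1 hr ambient; Alexa 594 FP and total fluorescence read at 555/632 nm.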
TR SRC2 fluor cs: Texas Red fluorescence interference in TRb-SRC2 counter-screen; TRb/SRC2 Texas Red total fluorescence interference; Potency, µM (titrated, usually from 106 µM), for the others: at the highest dose fluorescence change, negative = quenching; actives 0.29% (n = 280,000); active means well fitted curve in either direction with a large enough effect; inconclusive means small, poorly fitted or top-dose-only effect
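Human TRβ ligand-binding domain (0.6 uM) and Texas Red SRC2 peptide (20 nM) in Tris buffer with 1 uM T3 and 5% DMSO were incubated with pinned compound for 5 hr at ambient temperature. Total fluorescence was computed as S + 2P (555/632 nm).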
Tau ThT inhib: inhibitors of human tau fibril formation, thioflavin T binding | P10636 | recombinant tau K18 P301L, heparin-induced fibrillization, ThT fluorescence | Potency, µM (highest dose often 57.4 µM), for the others: top-dose activity, negative = inhibition, usual class: inhibitors | actives 2.1% (n = 270,000) | AID 1460; further: nearly all actives have a fitted effect of over 55% in size
Target sequence (P10636 561-689 P618L limits assumed): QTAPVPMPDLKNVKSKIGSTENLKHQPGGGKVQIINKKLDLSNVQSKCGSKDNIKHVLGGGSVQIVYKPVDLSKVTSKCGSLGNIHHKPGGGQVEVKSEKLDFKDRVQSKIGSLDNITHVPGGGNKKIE
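ThT emission at 510 nm, taken 1 hr after adding 30 uM dye, quantifies aggregates formed when 20 uM heparin acts on human tau K18 P301L for 6 hr at 37 C.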
Tau fibril FP: blocks human tau fibril formation measured by polarization; K18 P301L tau heparin fibrillization, Alexa594 FP, 6 h; P10636; actives 0.39% (n = 280,000); Potency, µM (titrated, usually from 57.7 µM), inactives show at the highest dose activity, negative = inhibition, usual class: inhibitors; further: nearly all actives have a fitted effect of over 55% in size
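Recombinant K18 P301L […], labeled with Alexa 594 at 0.24 uM over 15 uM unlabeled; heparin inducer 20 uM final; 37 C, 6 hr; FP endpoint.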
The depositor's hits bear a star; ? = inconclusive; . = not tested or not shown; [ ] = remark or other dose. This is a sample that favours compounds with a hit; in the whole collection about 3% have one here. Unless noted, the call rests on the fitted dose curve; in most records, active means well fitted curve in the direction sought with a large enough effect; inconclusive means small, poorly fitted or top-dose-only effect, or another doubt; inactive means no such curve, though single readings can be large; an effect the other way counts as inactive or inconclusive. Unless noted, on the % scale 0 is the no-effect control and ±100 the full control effect; potency means the concentration at half of the fitted maximal effect.

SMILES	TRb-SRC2 inh	Tau fluor counter	TR SRC2 fluor cs	Tau ThT inhib	Tau fibril FP
Cc1ccc(/C=C/C(=O)Nc2ccc(Cl)cc2Cl)cc1	12%	11%	-2%	3%	3%
Cc1nn(-c2ccccc2)c2c1C1(C(=O)N(C(C)C)c3ccccc31)C(C#N)=C(N)O2 (stereo unspecified)	-3%	?	-4%	25µM*	?
CCCCOC(=O)c1ccc(OC(=O)c2sc3ncn(Cc4cccc(F)c4)c(=O)c3c2C)cc1	-1%	-21%	-6%	-15%	-13%
Cn1c(N=NC(=O)c2ccccc2)c(O)c2ccccc21	2%	?	-7%	13µM*	-9%
CCNc1ccc(N=Nc2c(C)n(C)n(-c3ccccc3)c2=O)cc1	-4%	-11%	-4%	16µM*	3%
COc1ccc(/C=C/c2nc(N)nc(-c3ccccc3O)n2)cc1OC	11%	?	-4%	?	20µM*
CCCn1c(/N=C/c2c[nH]c3ccccc23)nc2ccccc21	2%	?	3%	-7%	?
Cc1nc2nc(CNC(=O)c3cccc(F)c3)nn2c(C)c1CCC(=O)Nc1cccc(Cl)c1	-6%	-25%	1%	1%	1%
O=C1C(Cl)=C(N2CCOCC2)C(=O)N1c1ccccc1Cl	-7%	?	-1%	14µM*	20µM*
Cc1ccc(CS(=O)(=O)c2ncc(Cl)c(C(=O)Nc3nc4ccc(F)cc4s3)n2)cc1	-1%	-24%	-1%	14µM*	-11%
CCCCNC(=O)C(c1ccc(OCC(=O)OC)c(C(=O)OC)c1)N(CCC1=CCCCC1)C(=O)CCCCCN1C(=O)NC(c2ccc(-c3ccccc3)cc2)C(C(=O)OCc2ccccc2)=C1C (stereo unspecified)	-4%	?	-5%	?	-8%
COc1ccc2c(c1)c(=O)c(S(=O)(=O)c1ccc(C)c(C)c1)cn2CC(=O)Nc1ccccc1	0%	-16%	0%	4%	-8%
CCC1(C)Cc2c(C#N)c(N)sc(=S)c2CO1 (stereo unspecified)	?	-16%	-1%	25µM*	?
O=C1CCC(C2CCCCC2)CC1	2%[201 µM]	.	0%[201 µM]	.	.
Oc1c(C=C2N=c3ccccc3=N2)sc(=S)n1-c1ccc2ccccc2c1	-1%	?	-5%	?	-8%
OCC1OC(c2ccc3c(c2)OCO3)C=CC1Oc1cc(Cl)cc(Cl)c1 (stereo unspecified)	14%[11.2 µM]	-25%[11.6 µM]	1%[11.2 µM]	-22%[11.5 µM]	0%[11.6 µM]
N#CC1=C2SCN(C3CCCCC3)CN2C(=O)CC1c1ccc(F)cc1 (stereo unspecified)	-6%	-11%	0%	28µM*	?
CC(C)CSC1=NSC2=NC(=O)/C(=C\c3cccs3)C(=N)N12	-10%	-2%	4%	0%	-3%
CN1CC=C2C(C#N)=C(N)C(C#N)(C#N)[C@H](c3ccoc3)[C@H]2C1	?	?	15%	22µM*	?
O=C(CSc1nnc(-c2ccccc2)o1)c1nnc(-c2ccccc2)o1	9%	?	-7%	16µM*	?
O=C(Nc1cccc(S(=O)(=O)N2CCCCC2)c1)Nc1ccc(Cl)cc1Cl	5%	?	-2%	14%	14µM*
Cc1cc(C)nc(NS(=O)(=O)c2ccc(Br)s2)c1	14%	-10%	1%	-3%	-7%
CCC1CN(C(=O)NCc2ccc(C)cc2)c2ccccc2O1 (stereo unspecified)	-8%	16µM*[quencher]	?	?	?
O=C(Nc1ccc(Nc2ccccc2)cc1)c1ccc(Br)o1	-15%	14µM*[quencher]	-5%	8.9µM*	?
C[C@@]1(C(=O)O)NCCc2cc(O)c(O)cc21	9%	?	?	25µM*	?
SMILES	TRb-SRC2 inh	Tau fluor counter	TR SRC2 fluor cs	Tau ThT inhib	Tau fibril FP
O=C1CSC(c2ccc(Cl)cc2)N1C1CCCCC1 (stereo unspecified)	-1%	-6%	-1%	-3%	2%
O=C(/C=C/c1ccc(O)c(O)c1)O[C@H](Cc1ccc(O)c(O)c1)C(=O)O	?	14µM*[quencher]	25µM*[quencher]	13µM*	?
C/C1=C2N=C(/C=C3N=C(/C(C)=C4\[N-]C(C)(C5N=C1C(C)(CCC(=O)NCC(C)OP(=O)([O-])O[C@H]1C(O)C(n6cnc7cc(C)c(C)cc76)O[C@@H]1CO)C5CC(N)=O)C(C)(CC(N)=O)C4CCC(N)=O)C(C)(CC(N)=O)C\3CCC(N)=O)C(C)(C)C/2CCC(N)=O.[CH2-]C1OC(n2cnc3c(N)ncnc32)C(O)C1O.[Co] (stereo partly specified)	-21%	?	-3%	10µM*	13µM*
COC/C=C/C1=CC2=CC(=O)C(C)(OC(=O)c3cnc4ccccc4n3)C(=O)C2=CN1c1ccc(CO)cc1 (stereo unspecified)	1%[11.2 µM]	-20%[11.6 µM]	-17%[11.2 µM]	-15%[11.5 µM]	2%[11.6 µM]
COC(=O)N1CCN(/[N+]([O-])=N/Oc2ccc([N+](=O)[O-])cc2[N+](=O)[O-])CC1	0%	.	-4%	.	.
COc1ccc(-n2nc3ccccc3n2)cc1	-2%	-1%	-1%	-4%	10%
Cc1cc(-c2ccco2)n(-c2ccccc2)n1	-12%	-14%	3%	32µM*	?
Cc1ccc(C2NC(=O)NC3=C2CCc2ccccc23)cc1 (stereo unspecified)	4%	-4%	2%	?	-1%
O=C(O)CCCN1C(=O)/C(=C/c2ccc(-c3nc4ccccc4s3)o2)SC1=S	5%	-28%	-3%	1.6µM*	-13%
COC(=O)C/C=C\[C@@H](C)[C@@H](/C=N\O[C@@H](C)c1cc(-c2c(C)cc(C)cc2C)no1)OC	-8%[11.2 µM]	-8%[11.6 µM]	?	-12%[11.5 µM]	3%[11.6 µM]
Cc1noc(C)c1-c1ccc2ncnc(NCc3ccc(Br)cc3)c2c1	-3%	.	0%	.	.
O=C(c1cccs1)c1cn(CCOc2ccc(F)cc2)c2ccccc12	2%	?	-8%	-14%	?
CN1CC=C2C(C#N)=C(N)C(C#N)(C#N)C(c3cccc(Cl)c3Cl)C2C1 (stereo unspecified)	-18%	-25%	7%	?	?
CCNC1=C(Cl)C(=O)c2ccccc2C1=O	1%	?	-11%	18µM*	-4%
Cc1ccc(Cl)cc1Nc1sc(C(=O)c2ccc(F)cc2)c(N)c1S(C)(=O)=O	5%	-20%	5%	-13%	-4%
COCCNC(=O)c1ccc(-n2c(-c3ccccc3)cc3c2CCCCC3)cc1	4%	?	6%	-9%	25µM*
N#C/C(=C/c1ccc(-c2ccc(S(N)(=O)=O)cc2)o1)c1nc2ccccc2s1	-2%	?	5%	11µM*	-4%
N#CC1=C(N)SC(N)=C(C#N)C1c1ccnc2ccccc12	-2%	-25%	3%	28µM*	?
COc1cc(-c2cc(OC)c3c(C)oc(C)c3c(=O)c2)ccc1OC(=O)c1cccc(Cl)c1	?	-8%	501µM*[quencher]	-13%	3%
CCN(CC)c1cc2c(cc1F)c(=O)c(S(=O)(=O)c1ccc(C)cc1)cn2Cc1ccc(F)cc1	3%	4%	7%	-1%	0%
COC(=O)c1ccccc1NC(=O)CN1CCN(c2ccccn2)CC1	-1%	-4%	1%	-2%	-10%
CCN(CC)S(=O)(=O)c1cccc(NC(=O)/C=C/c2cccc([N+](=O)[O-])c2)c1	2%	13µM*[quencher]	6%	?	-18%
CCOc1ccc(OCC)c(NC(=O)Nc2ccc3c(c2)N(C)C(=O)CS3)c1	14%	8.9µM*[quencher]	-2%	-18%	5%
CCOc1ccc(NC(=O)N2CCC(CN3CCCCCC3)CC2)cc1	-29%	-1%	126µM*[quencher]	?	-14%
